From PubChem BioAssay AID652062 (Broad Institute, 2013)
Screen size: about 1,400 compounds; about 1,100 (79%) were called active.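 Rule for the calls: active = fitted half-maximal concentration of a falling signal no higher than twice the top valid dose in every test run; inconclusive = runs disagree, or flat partial inhibition, or poor fit; inactive = every run inactive: flat, wrong direction, or potency beyond limit.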 The set was probably picked from earlier hits. Only a sample is shown. Potency and affinity values are given separately.

assay: HIV-1 AD8 envelope cell-cell fusion blockers – cherry-pick, dose response (AID 652062); details: HeLa-AD8 Env / CEM-CCR5 cell fusion, luciferase; at 35 µM (top of the series) unless noted

Compound | activity change, negative = inhibition
C[C@@H]1CN([C@@H](C)CO)C(=O)Cc2cc(NC(=O)c3ccncc3)ccc2O[C@H]1CN(C)Cc1ccc(Cl)c(Cl)c1 | -39.7%
C[C@H](CO)N1C[C@H](C)[C@@H](CN(C)CC2CC2)Oc2ccc(NS(C)(=O)=O)cc2CC1=O | 4.33%
C[C@H]1CN([C@@H](C)CO)C(=O)Cc2cc(N(C)C)ccc2O[C@H]1CN(C)CC1CC1 | 11.8%
Nc1ccc(S(=O)(=O)c2ccc(N3CCOCC3)c(N)c2)cc1 | -17.7%
Cc1ccc(S(=O)(=O)N(C)C[C@H]2Oc3cc(-c4cccc(F)c4)ccc3S(=O)(=O)N([C@H](C)CO)C[C@H]2C)cc1 | -33.7%
COc1ccccc1-c1ccc2c(c1)O[C@H](CN(C)S(=O)(=O)c1ccccc1)[C@H](C)CN([C@H](C)CO)S2(=O)=O | 18.5%
COc1ccc2c3c([nH]c2c1)[C@H](CO)N(C(=O)Nc1cccc(F)c1)CC31CCN(S(=O)(=O)c2ccccc2)CC1 | -57.4%
COc1ccc2c3c(n(C)c2c1)[C@@H](CO)N(C(=O)Nc1ccc(F)cc1)CC31CCN(Cc2cccc(F)c2)CC1 | -2.46%
COc1ccc2c3c([nH]c2c1)[C@@H](CO)N(C(=O)Nc1cccc(F)c1)CC31CCN(S(=O)(=O)c2ccccc2)CC1 | -99.7%
COc1ccc2c3c(n(C)c2c1)[C@@H](CO)N(C(=O)C1CCOCC1)CC31CCN(Cc2cccc(F)c2)CC1 | -3.19%
CC1(C(=O)NCc2ccc3c(c2)OCO3)CCN1Cc1csc2ccccc12 (stereo not drawn) | -11%
CCNC1CCC(Nc2ccnc3cc(Cl)ccc23)CC1 (stereo not drawn) | -25.4%
CCCCCCc1nc2ccccc2c(=O)n1NC(=O)c1c(O)c2c(n(CC(C)C)c1=O)CCCC2 | -7.39%
COc1ccc(OCC(=O)Nc2cc(-c3nn(C)c(=O)c4ccccc34)ccc2OC)cc1 | -23.3%
COc1ccc(-c2nn(C)c(=O)c3ccccc23)cc1NC(=O)COc1ccccc1 | -10.9%
CN(C)C(=O)C[C@@H]1C[C@@H]2c3cc(NS(=O)(=O)c4ccc(F)cc4)ccc3O[C@@H]2[C@@H](CO)O1 | 8.4%
CS(=O)(=O)Nc1ccc2c(c1)[C@H]1C[C@H](CC(=O)N3CCc4ccccc4C3)O[C@H](CO)[C@H]1O2 | -8.56%
CN(C)C(=O)C[C@H]1C[C@@H]2c3cc(NS(=O)(=O)c4ccc(F)cc4)ccc3O[C@@H]2[C@@H](CO)O1 | -6.58%
CS(=O)(=O)Nc1ccc2c(c1)[C@@H]1C[C@@H](CC(=O)N3CCc4ccccc4C3)O[C@H](CO)[C@@H]1O2 | 41.9%

Compound | activity change, negative = inhibition
CS(=O)(=O)Nc1ccc2c(c1)[C@H]1C[C@@H](CC(=O)NCCN3CCCCC3)O[C@@H](CO)[C@H]1O2 | 21%
O=C(Nc1ccc(F)cc1)Nc1ccc2c(c1)[C@@H]1C[C@H](CC(=O)N3CCCCC3)O[C@H](CO)[C@@H]1O2 | -21.7%
O=C(C[C@@H]1C[C@H]2c3cc(NC(=O)Nc4ccc(F)cc4)ccc3O[C@H]2[C@H](CO)O1)NCC1CC1 | 49.9%
CN1CCN(C(=O)C[C@H]2C[C@@H]3c4cc(NS(C)(=O)=O)ccc4O[C@@H]3[C@H](CO)O2)CC1 | -46%
O=C(C[C@H]1C[C@@H]2c3cc(NC(=O)Nc4ccc(F)cc4)ccc3O[C@@H]2[C@@H](CO)O1)NCC1CC1 | -36.8%
O=C(Nc1ccc(F)cc1)Nc1ccc2c(c1)[C@@H]1C[C@H](CC(=O)N3CCCCC3)O[C@@H](CO)[C@@H]1O2 | -7.88%
COc1cccc(S(=O)(=O)Nc2ccc3c(c2)[C@H]2C[C@H](CC(=O)NCc4ccc(Cl)cc4)O[C@@H](CO)[C@H]2O3)c1 | 0.353%
COCCNC(=O)C[C@@H]1C[C@H]2c3cc(N(C)C)ccc3O[C@H]2[C@@H](CO)O1 | -37%
CN(C)CC(=O)Nc1ccc2c(c1)[C@H]1C[C@H](CC(=O)NCc3cccc(F)c3)O[C@@H](CO)[C@H]1O2 | -1.18%
O=C(C[C@@H]1C[C@@H]2c3cc(NC(=O)C4CCOCC4)ccc3O[C@@H]2[C@H](CO)O1)NCc1ccccc1F | 23.2%
O=C(C[C@@H]1C[C@H]2c3cc(NC(=O)C4CCOCC4)ccc3O[C@H]2[C@H](CO)O1)NCc1ccccc1F | 10.9%
O=C(C[C@H]1C[C@H]2c3cc(NS(=O)(=O)c4ccc(F)cc4)ccc3O[C@H]2[C@@H](CO)O1)NCc1ccccc1F | 28%
O=C(C[C@H]1C[C@@H]2c3cc(NC(=O)C4CCOCC4)ccc3O[C@@H]2[C@@H](CO)O1)NCc1ccccc1F | -7.12%
COc1ccc(S(=O)(=O)N(C)C[C@H]2Oc3cc(C4=CCCC4)ccc3S(=O)(=O)N([C@@H](C)CO)C[C@H]2C)cc1 | 5.51%
Cc1ccc(S(=O)(=O)N(C)C[C@H]2Oc3cc(C4=CCCC4)ccc3S(=O)(=O)N([C@H](C)CO)C[C@H]2C)cc1 | -41.2%
COc1cccc(/C=N/NC(=O)CC2C(=O)NN=C2C)c1O (stereo not drawn) | -20%
COc1ccc(CCCC(=O)NCCc2ccccc2)c(C)c1 | 7.11%
CCCNC(=O)C[C@@H]1C[C@@H]2c3cc(NC(=O)Cc4ccncc4)ccc3O[C@@H]2[C@@H](CO)O1 | -32.8% [at 30 µM]
CCCNC(=O)C[C@@H]1C[C@H]2c3cc(NC(=O)Cc4ccncc4)ccc3O[C@H]2[C@@H](CO)O1 | 10.9% [at 30 µM]
